ChEMBL document CHEMBL3988442, “University of Dundee, Small-Polar-MMV Screening Library” (2021)
The campaign covered roughly 48,000 compounds. About 13,000 (27%) showed an effect of 50% or more. Some of the results follow.

System: Wolbachia pipientis
Experiment: Anti-Wolbachia Cell-Based Screen
Format: functional
Design: scale not given: in the data most compounds retested in dose-response had high values
Conditions: 5 µM

Compound	Percent Effect
COCCC(=O)N1C[C@H]2CCC[C@@]2(COC)C1	114%
COCCSCC(=O)NC1(c2cccc(Br)c2)CC1	-2.226%
CN(C)C(=O)N1CCO[C@@H]2CC(COCc3cccnc3)C[C@H]21.O=C(O)C(F)(F)F (some centres undefined)	103.1%
CN(C)c1cc2c(nn1)CCN(C(=O)c1ccc(-n3cccn3)nc1)C2	103.2%
COc1ccc(CC2(C(=O)O)CCN(c3nc(C)ncc3C)CC2)cc1	-10.05%
CCNc1nc(C)c(C(=O)N(C)Cc2noc(C)n2)s1	-18.27%
CCCn1cnnc1CNC(=O)C1COc2cc(OC)ccc2C1 (centres undefined)	-15.52%
Cn1cc(C(=O)Nc2ccc3c(c2)N(C(=O)c2ccco2)CC3)nn1	115.2%
O=C(CSc1ccncc1)N1CCC2(CC1)c1ccccc1CC2O (centres undefined)	-6.227%
O=c1[nH]nc2nc(N3CCSCC3)ccn12	-3.985%
CN1C(=O)C2(CCN(C(=O)c3cccnc3)CC2)c2cccc(F)c21	5.447%
CN(CCO)Cc1nnc(C2CCN(C(=O)c3cccn3C)CC2)n1C	-1.148%
COc1cc(NCC(=O)NC(C)(C#N)C(C)C)cc(OC)c1OC (centres undefined)	-11.73%
CC(=O)N1Cc2ccnn2CC(C(=O)NCc2cccnc2)C1.O=C(O)C(F)(F)F (centres undefined)	105.9%
COc1ccc(S(=O)(=O)N2CCn3cnc(COCC4CC4)c3C2)cc1	-5.165%
CC(C)c1nnc(CN2C(=O)OC[C@@H]2C(C)C)o1	-6.188%
Cc1ccc(Nc2ncnc3c2CCN(CC2CCOC2)CC3)cc1.O=C(O)C(F)(F)F (centres undefined)	-7.327%
O=C(CCNCC(F)(F)F)N1CCC(Nc2cccnn2)CC1	-5.357%
Cc1n[nH]cc1CNc1ccc2c(c1)N(C(=O)OC(C)(C)C)CCC2	-11.3%
FC1(F)CCN(Cc2ccncc2)CC12CCN(c1cccnc1)C2.O=C(O)C(F)(F)F.O=C(O)C(F)(F)F.O=C(O)C(F)(F)F (centres undefined)	90.74%
CCN(C(=O)CN1CCN(CC(C)O)CC1)C1=CCCCC1 (centres undefined)	-11.46%
NC(=O)CCn1cc(CNCc2csc(N)n2)c2ccccc21	-0.3339%
Cc1ncsc1C(=O)N1CCN(Cc2cscn2)CC1	129.9%
CSCc1nc(CCNC(=O)C2CCCN(C(C)=O)C2)cs1 (centres undefined)	1.152%
CCc1nnc(CN(C)c2nc(C(C)C)nc3c2cnn3C)o1	-14.59%
COCCN1C[C@H]2CC[C@@H]1CN(Cc1cc(=O)c3cc(C)ccc3[nH]1)C2	-2.085%

Compound	Percent Effect
CC1(Cc2ccc3c(c2)OCO3)CCCN(S(=O)(=O)N2CCOCC2)C1 (centres undefined)	-4.077%
Cc1cc(C)n(NC(=O)c2cccc3c2OCC3)c(=O)c1	-19.93%
O=C(CCN1C[C@@H]2CC[C@H]1C2)N1CCN(c2cccc(Cl)c2)C(=O)C1	108.3%
c1cnc(N2CCC(OCCN3CCCCC3)C2)nc1 (centres undefined)	7.193%
CCc1nnc2n1CCN(C(=O)C(OC)c1ccccc1)C2 (centres undefined)	-1.714%
C=C(C)COCCNC(=O)N1CCc2c(cccc2OC)C1	-14.6%
Cc1ccn(-c2ccc(C(=O)N3CCCC(n4ccnc4)C3)cc2)n1 (centres undefined)	4.214%
CCc1oc(C(=O)NCCc2nc(C(=O)O)cs2)cc1CN1CCCC1	10.42%
Cc1ccc(CN2CC[C@H]3O[C@@H](C(=O)N4CCCO4)CC[C@H]32)s1.O=C(O)C(F)(F)F	-7.276%
CCCN1CCC(CNC(=O)C2(c3ccccc3)CCC2)C1 (centres undefined)	94.67%
CCN(CC)c1ccc(NS(=O)(=O)c2cnn(C(C)C)c2)cn1	-6.938%
Cn1cnc2c1CCN(CCCc1ccccc1)C2	0.7928%
COCC1c2nnn(C)c2CCN1C(=O)Cc1ccc2c(c1)OCO2 (centres undefined)	20.75%
Nc1nc(N)c2c(n1)OC1(CCN(C(=O)CC3CCNCC3)CC1)C2	145.9%
c1cnn(CCNCc2csc(-c3ccsc3)n2)c1	8.023%
CNC(=O)c1cc2c(nc1NCC(C)C)CCN(c1ncccn1)CC2.O=C(O)C(F)(F)F	-3.442%
Cc1nc([C@H]2C[C@@H]3CCN(Cc4cnn(C)c4)C[C@H]3O2)sc1C	3.707%
CC(=O)c1ccc(C(=O)N2CCCCC2c2nc[nH]n2)cc1 (centres undefined)	-8.755%
O=C(NCC(O)c1ccc(F)cc1F)c1ccccc1F (centres undefined)	15.04%
CC(C)n1nc2c(cc1=O)CN(Cc1nnc(C3CC3)o1)CC2	15.52%
N#Cc1ccc(N2CCCC3(CCN(c4cccnc4)CC3)C2)cc1.O=C(O)C(F)(F)F	32.72%
CCn1cc(CN2CCCN(C(=O)c3ccccc3OC)CC2)cn1	106.4%
CC(C)CN1CCN(C)C2(CCN(c3nccs3)CC2)C1=O.O=C(O)C(F)(F)F	-15.41%
CN1CCC(N(C)CCC(=O)N2CCC(Cc3ccc(F)cc3)CC2)C1 (centres undefined)	-0.3221%
CN(C)CCNCC1(O)CCCN(Cc2cccc(F)c2F)C1=O (centres undefined)	-8.676%
O=C(c1ccc2c(c1)COC2)N1CCCN(Cc2cscn2)CC1	97.01%

Compound	Percent Effect
CCc1nnc2n1CC(CNCc1nc(-c3ccsc3)no1)CC2 (centres undefined)	-16.4%
Cc1nnc2n1CCN(C(=O)c1cnc3c(cnn3CC(C)C)c1)C2	-2.285%
Cc1ncsc1CNc1ccn(Cc2ccccc2)n1	-3.966%
COC(=O)N1CCC(NC(=O)c2cc(S(N)(=O)=O)ccc2C)CC1	98.52%
CN1CC(c2ccccc2)CC12CCN(C(=O)c1ccc(Cl)cn1)CC2 (centres undefined)	-6.025%
CC(C)N(C)Cc1cnc2n1CCN(C(=O)c1cccs1)C2	6.203%
CCOCC(=O)NCCCn1ccnc1-c1ccccc1	90.19%
CC(C)(O)CCc1ccc(C(=O)N2CCN(CC3CCCC3)CC2)cc1	-6.284%
CCCC(C)(C)NC(=O)CCN1CCOC1=O	8.427%
CC(=O)c1ccc(S(=O)(=O)N2CCC(c3n[nH]c(C)n3)CC2)cc1	9.052%
CC(C)N1CCCc2sc(C(=O)NC3CC3)nc21	-0.2474%
Cn1ccc2ccc(C(=O)N3CCC[C@H]3C(=O)N3CCOCC3)cc21	12.68%
CCc1noc(C(C)N2CCC(NC(=O)c3ccc(C)s3)CC2)n1 (centres undefined)	-3.823%
Cc1cc(-c2cnn(CCNC(=O)C3CCCO3)c2C2CC2)on1 (centres undefined)	-7.58%
O=C(c1ccsc1)N1CCCC(c2cc(C(F)(F)F)[nH]n2)C1 (centres undefined)	0.1242%
CCOc1ccc(C(=O)N2CCCC(n3ccnc3C)C2)cc1OC (centres undefined)	91.57%
CCc1ccc(NC(=O)CC2Cn3ncnc3NC2=O)cc1 (centres undefined)	123.1%
CC(=O)c1c(C)cc(C)c(CS(=O)(=O)c2nccn2C)c1C	-11.41%
O=C(C1CCCOC1)N1CCN(CC(F)(F)F)c2ccccc21 (centres undefined)	120.4%
CC(C)N1CCC(Cc2cncc(-c3cc(F)ccc3C(=O)O)n2)CC1	98.45%
CCOCC1CN(C(=O)[C@H]2CCCO2)Cc2nnn(CC3CC3)c21 (some centres undefined)	0.1287%
Cc1noc(CN(C)C(=O)c2n[nH]c(N)c2-c2ccccc2)n1	101.7%
Cc1ccc2nc3n(c2c1)[C@@H](CNC(=O)c1ccncc1)COC3	-11.4%
CC(C)(C)CC(=O)NCC(=O)NS(=O)(=O)c1cccnc1	-1.885%
COc1c(CNCC(O)c2cccc(F)c2)c(C)nn1C (centres undefined)	102.4%
Cc1nn(C)c(C)c1CC(=O)NCc1ccnc(OC2CCCC2)c1	-17.69%

Compound	Percent Effect
O=C(c1ccc(OCC2CC2)cc1)N1CCOCC1c1ncon1 (centres undefined)	-1.778%
C[C@@H]1CN(C(=O)CCc2nncn2C)CC[C@@]1(O)C1CCC1	-5.246%
CCCC1(CO)CCCN(C(=O)CNC(C)=O)C1 (centres undefined)	72.22%
CN1C(=O)CO[C@H](c2ccc(NC(=O)c3cccnc3)cc2)[C@H]1CO	-10.51%
O=C1N(CCC2CCCCC2)CCCC1(O)CNCCc1ccccc1 (centres undefined)	4.403%
Cc1nn(C)c2nc(N(CCN(C)C)C3CCCC3)sc12	-1.05%
COc1ccc([C@@H]2C[C@H](NC(C)=O)C[C@H](Cc3ccccc3)O2)cn1	-17%
c1ccc(COc2ccccc2NC2CCOCC2)nc1	-16.72%
CS(=O)(=O)NC1CCN(CCc2ccccc2)CC1	-1.788%
Cc1nccnc1N1C[C@H](NC(=O)CNS(C)(=O)=O)[C@@H](C2CC2)C1	-53.3%
CCc1ncc2c(n1)CN(Cc1nc(C)c(C)o1)CC2	-17.94%
CCN1CCN(C)C2(CCN(Cc3ccc(C)o3)CC2)C1=O.O=C(O)C(F)(F)F.O=C(O)C(F)(F)F	-15.65%
O=C(O)C(c1ccc2[nH]ccc2c1)N1CCN(c2cnccn2)CC1 (centres undefined)	-11.7%
O=c1[nH]c(N2CCOCC2)nc2c1CN(Cc1cccnc1)CC2	111.6%
Cc1noc(CN2CCOC(CN(C)C)C2)n1 (centres undefined)	4.204%
Cc1cccc(C2CCCN(C(=O)CN3CCOC3=O)C2)c1 (centres undefined)	-2.013%
Cc1cnn(CC2CCCCN2C(=O)c2ccc3[nH]cnc3c2)c1 (centres undefined)	112.2%
CCOC(=O)N1CCC2(CC1)N=C(CCC(C)C)NC2=O	0.1534%
Cc1cc(N[C@H]2CCCN(Cc3ccccc3)C2)n2nc(C)cc2n1	-7.34%
CN(C)C(CNC(=O)NCc1ccco1)c1cccs1 (centres undefined)	6.587%
O=C(NC1CCCc2nc(N3CCOCC3)ncc21)C1CCCC1 (centres undefined)	122.7%
CN(C)C[C@@H]1CCC[C@@H]2CN(c3nccc(C(F)(F)F)n3)C[C@@H]21.O=C(O)C(F)(F)F	-9.332%
CCCn1nccc1NC(=O)c1ccc(Cl)c(N2CCNC2=O)c1	-10.44%
Cl.Cl.O=C(NC[C@H]1OC[C@@H](NC2CCNCC2)[C@@H]1O)C1CCCC1	-10.79%
CN(C)C(=O)CCNC(=O)NCc1ccc(Br)cc1Cl	9.255%
CN(C)c1ncccc1CNC(=O)NCC(c1cccs1)N(C)C (centres undefined)	101.5%
